The campaign covered roughly 52,000 compounds. About 4,300 (8.3%) were called active. No stated cut-off is given here; in the data, active means survival mostly below about 52% (no sharp cut-off); inactive means mostly above about 56%. The sample as a whole holds a higher share of actives than the screen did.

For 91 compounds, survival results are on record in PubChem BioAssay AID463173 (ICCB-Longwood Screening Facility, Harvard Medical School, 2010).

The subject of this assay is DeltatarO mutant. In words: growth inhibition of S. aureus wild type versus tarO mutant, primary screen, teichoic acid synthesis inhibitors, RN4220, OD600 (AID 463173). The settings on record: OD600, 18 h, stronger effect = lower value, screened at 18.75 µg/mL (by protocol).
For `Cc1ccc(CSc2nc3cccnc3n2Cc2ccc(C(=O)NCCc3cccs3)cc2)cc1`, the survival was 135% (inactive).

For `Cc1cc(Cl)nc(-c2ccccc2)n1`, the survival was 91% (inactive).

Regarding `CC1CCCN(c2ncnc3c2nnn3C)C1` (stereo unspecified), the survival is 75% (inactive).

On to `CCCCN(CC)CCCNC(=O)c1cn(CC)c2ccc(S(=O)(=O)N3CCOCC3)cc2c1=O`, for which the survival is 89% (inactive).

For `Cc1ccc2nc(N3CCN(c4ccccc4)CC3)c3nnnn3c2c1`, the survival is 88% (inactive).

As for `COc1ccc(NC(=O)CSc2oc(-c3ccc(F)cc3)nc2S(=O)(=O)c2ccc(C)cc2)c(OC)c1`, the survival was 61% (inactive).

For the compound `CCn1cc2c(n1)-c1c(oc(C(=O)Nc3cccc(C)c3C)c1C)CC2`, the survival is 95% (inactive).

As for `Cc1cccc(C(=O)n2nc(-c3cccnc3)nc2NCc2ccc(F)cc2)c1`, the survival was 54% (inactive).

On to `CCCCOc1ccc(C(=O)OCC2CCCN3CCCCC23)cc1OC` (stereo unspecified), for which the survival was 107% (inactive).

Turning to `CCC(Oc1ccccc1F)C(=O)Nc1c(C(=O)c2ccccc2)oc2ccccc12` (stereo unspecified), the survival was 53% (inactive).

Take `COc1ccc(CCC(=O)NC2CC(=O)N(c3ccccc3)C2)cc1` (stereo unspecified): the survival is 126% (inactive).

Consider `COc1cccc(NC(=O)CC(=O)Nc2ccc3nc4n(c(=O)c3c2)CCCCC4)c1`, for which the survival is 96% (inactive).

As to `Cc1ccc(NC(=O)c2ccc(CN3CC(=O)N4CCCCC4C3=O)cc2)cc1` (stereo unspecified), the survival is -5% (active).

For the compound `Cc1ccc(NC(=O)CSc2nnc(C)s2)c(C)c1`, the survival is 67% (inactive).

`CCC1CN(C(=O)Nc2cc(Cl)c(OC)cc2OC)c2ccccc2O1` (stereo unspecified): the survival was 61% (inactive).

With `COc1ccc(Cn2c(SCc3ccc(C(=O)NCc4cccs4)cc3)nc3cccnc32)cc1`, the survival was 63% (inactive).

With `COc1ccc(NC(=O)Nc2cn(CC(C)C)c(=O)c3ccccc23)c(OC)c1`, the survival was 91% (inactive).

Regarding `O=C(NCCO)c1nc2ccccc2s1`, the survival is 73% (inactive).

In the case of `NC(=O)COc1cccc(-n2cnnn2)c1`, the survival is 63% (inactive).

With `O=C(/C=C/c1ccco1)ON1C(=O)c2ccccc2C1=O`, the survival was 91% (inactive).

Turning to `COc1ccc(OC)c(-c2cc(C(=O)NCc3ccc(Cl)cc3)no2)c1`, the survival is 47% (inactive).

`CC(C)n1c(=O)c2oc3ccccc3c2n(CC(=O)Nc2ccccc2Cl)c1=O`: the survival was 60% (inactive).

Take `CCc1c(C)c2ccc(O)c(CN3CCN(c4cc(Cl)ccc4C)CC3)c2oc1=O`: the survival was 54% (inactive).

As for `COC(=O)CN1C(=O)CSc2ccc(S(=O)(=O)Nc3ccccc3)cc21`, the survival is 91% (inactive).

As for `CN(C)CCCNC(=O)C(=O)NCC(c1ccc2c(c1)OCO2)N1CCOCC1` (stereo unspecified), the survival was 106% (inactive).

`COCCNC(=O)c1ccc2c(c1)NC(=O)C(CS(=O)(=O)Cc1ccc(F)cc1Cl)N2` (stereo unspecified): the survival was 130% (inactive).

With `COc1ccc(-c2cc(C(F)F)nc(-n3nc(C)cc3C)n2)cc1`, the survival is 91% (inactive).

As for `CC1CCc2c(sc(NC(=O)CCCOc3ccc(C(C)(C)C)cc3)c2C(N)=O)C1` (stereo unspecified), the survival was 60% (inactive).

Take `CC(C)CCOc1ccccc1Cn1c(=O)sc2ccccc21`: the survival is 3% (active).

As for `CCn1c(=O)cc(SCC(=O)NCCc2ccc(Cl)cc2)c2ccccc21`, the survival was 76% (inactive).

Regarding `CCOc1ccc2nc(NC(=O)c3nc(SC)ncc3Cl)sc2c1`, the survival was 95% (inactive).

With `COc1cc(C(=O)NCC(c2cccnc2)N2CCc3ccccc32)cc(OC)c1OC` (stereo unspecified), the survival is 44% (active).

As to `COc1ccc(-c2nc3ccccc3s2)cc1NC(=O)c1ccccc1OC`, the survival was 77% (inactive).

Take `CCOc1ccc(CCNC(=O)C2COc3ccccc3C2)cc1OCC` (stereo unspecified): the survival was 0% (active).

With `O=C(NCc1ccccc1Cl)c1cnc2sc(N3CCOCC3)nn2c1=O`, the survival is 71% (inactive).

In the case of `O=C(O)c1cc(-c2ccccc2)nn1Cc1ccccc1`, the survival is 73% (inactive).

In the case of `Cc1ccccc1NC(=O)CSc1nnc(-c2cccs2)o1`, the survival is 71% (inactive).

On to `Cc1ccc(C(=O)Nc2ccccc2)cc1S(=O)(=O)Nc1ccc(Br)cc1`, for which the survival was 6% (active).

On to `CCOc1ccc(NC(=O)c2cnc(Nc3ccccc3OC)c3ccccc23)cc1`, for which the survival is 50% (inactive).

Turning to `COc1ccc(NC(=O)CSc2n[nH]c(-c3ccccc3)n2)cc1Cl`, the survival is 88% (inactive).

Take `CC(C)(C)OC(=O)N1CCC(c2c(C(=O)N3CCN(c4ncccn4)CC3)cnn2-c2ccc(F)cc2F)CC1`: the survival was 6% (active).

As to `CC(=O)Nc1ccc(S(=O)(=O)N2CCN(Cc3ccccc3Cl)CC2)cc1`, the survival was 62% (active).

Consider `Cc1cccc(Cn2c(=O)n3nc(-c4ccccc4)nc3c3ccccc32)c1`, for which the survival is -16% (active).

Take `Cc1ccc2scc(N3CCc4ccccc4C3)c(=O)c2c1`: the survival was 73% (inactive).

For the compound `Cc1cc(C)cc(NC(=O)c2cccc(N3CCCS3(=O)=O)c2)c1`, the survival was 101% (inactive).

Turning to `COc1ccc(NC(=O)C2=C(C)Nc3ncnn3C2c2ccc(O)cc2)cc1` (stereo unspecified), the survival was 101% (inactive).

Consider `c1ccc(Cc2[nH]nc3ccccc23)cc1`, for which the survival was 89% (inactive).

Consider `COc1cccc(-c2nnn(CCc3nn[nH]n3)n2)c1`, for which the survival was 84% (inactive).

As to `CC(=O)N1CCCC1c1nc2ccccc2n1Cc1ccccc1F` (stereo unspecified), the survival is 61% (inactive).

Take `CC(C)(C)OC(=O)N1CCC(c2c(C(=O)NC3CCCCC3)cnn2-c2ccc(F)cc2F)CC1`: the survival is 76% (inactive).

`COc1cc(Cl)c(NC(=O)CN(C)S(=O)(=O)c2ccc3c(c2)CCCC(=O)N3)c(OC)c1`: the survival is 83% (inactive).

Take `CC(=O)c1ccc(N2CCN(C(=O)C3CCN(S(=O)(=O)c4cccc5nonc45)CC3)CC2)cc1`: the survival was 79% (inactive).

As for `Cn1cc(S(=O)(=O)c2ccccc2)c(=O)c2cc(F)c(N3CCCC3)cc21`, the survival was 123% (inactive).

As to `COc1ccc(CCNC(=O)C(=O)NCC(c2ccco2)S(=O)(=O)c2ccc(C)cc2)cc1` (stereo unspecified), the survival is 134% (inactive).

In the case of `COc1ccc(C(=O)Nc2ccc(NC(=O)c3ccco3)cc2)cc1OC`, the survival is 71% (inactive).

As to `COc1ccc(NC(=O)CSc2nnc(-c3nonc3NC(C)=O)n2-c2ccccc2)cc1`, the survival is 60% (active).

On to `CC(Sc1nc(-c2ccccc2)cc(C(F)(F)F)n1)C(=O)N1CCCC1` (stereo unspecified), for which the survival was 101% (inactive).

`Cc1cc(Nc2ccc(C)c(Cl)c2)n2nc(Cc3ccccc3)nc2n1`: the survival is 31% (active).

As for `Nc1nc(CC(=O)NN=C2CCCCCC2)cs1`, the survival is 65% (inactive).

On to `COc1ccc(NC(=O)CN(c2cccc(C)c2C)S(=O)(=O)c2ccccc2)cc1OC`, for which the survival was 61% (inactive).

Take `CCc1ccc(NS(=O)(=O)c2ccc3[nH]cc(C(=O)NCCc4ccccc4)c(=O)c3c2)cc1`: the survival is 87% (inactive).

For `O=C(NC1CCCCC1)c1ccc(Cn2c(SCc3ccc(F)cc3)nc3cccnc32)cc1`, the survival is 32% (active).

As for `COCCCNC(=O)Cn1nc(N2CCN(c3ccccc3)CC2)ccc1=O`, the survival is 91% (inactive).

Consider `Cc1c(-c2nsc(NC(=O)c3cccs3)n2)nnn1-c1ccc(Br)cc1`, for which the survival is 77% (inactive).

Regarding `Fc1ccc([C@@H]2Nc3ccccc3[C@@H]3C=CC[C@@H]32)cc1`, the survival was 56% (inactive).

Consider `Cc1ccc(CN(Cc2ccco2)C(=O)COc2cccc(C)c2C)o1`, for which the survival was 66% (inactive).

Turning to `CCOC(=O)c1ccc(NC(=O)Cn2cc(C(=O)C3CC3)c3ccccc32)cc1`, the survival was 68% (inactive).

Take `CCOc1ccc(NC(=O)CSc2nnnn2C2CCCC2)cc1`: the survival is 68% (inactive).

In the case of `CC(C)(C)c1ccc(Cn2c(Cc3ccccc3)nc3ccccc32)cc1`, the survival is 0% (active).

Take `Oc1c(C(c2ccccc2Cl)N2CCCC2)sc2nc(-c3ccco3)nn12` (stereo unspecified): the survival was 83% (inactive).

Take `CC(=O)Nc1ccccc1-c1nc2ccccc2n(CC(=O)Nc2ccc(C)c(Cl)c2)c1=O`: the survival was 101% (inactive).

In the case of `COc1cc2c(=O)c(C(=O)c3ccc(C)c(C)c3)cn(Cc3ccccc3)c2cc1OC`, the survival was 79% (inactive).

With `CC(=O)N1CCCc2cc(S(=O)(=O)N3CCC(C(=O)Nc4cccc(Cl)c4C)CC3)ccc21`, the survival was 74% (inactive).

Regarding `Cc1ccccc1NC(=O)Cn1c(=O)n(Cc2ccccc2)c(=O)c2c(C)c(C)sc21`, the survival is 136% (inactive).

`Cc1ccc(OCCCn2c(CCNC(=O)C3CCCCC3)nc3ccccc32)c(C)c1`: the survival was 64% (inactive).

As to `Cc1ccc(NC(=O)c2c(NC(=O)C(F)(F)F)sc3c2CCCCC3)cc1`, the survival is -5% (active).

`Cc1cc2c(C)nc3ccc(C(=O)O)cc3c2o1`: the survival was 71% (inactive).

For the compound `Cc1ccc2c(=O)c(C(=O)c3cccc(Cl)c3)cn(CC(=O)Nc3ccc4c(c3)OCCO4)c2n1`, the survival was 80% (inactive).

As for `CCc1cccc(NC(=O)Cn2c(=O)n3nc(-c4cccc(F)c4)nc3c3ccccc32)c1`, the survival is 52% (active).

As for `C#CCn1c(=NC(=O)c2ccc3c(c2)OCCO3)sc2cc(OC)c(OC)cc21`, the survival is 102% (inactive).

Take `Cc1cccc(-c2nc(SCC(=O)Nc3cccc(C(F)(F)F)c3)n3[nH]c(=O)cc3n2)c1`: the survival was 0% (active).

With `CN(C)c1ccc(-c2nc3ccccn3c2NC2CCCC2)cc1`, the survival is 83% (inactive).

For `COc1ccc(NC(=O)c2oc3ccccc3c2NC(=O)C23CC4CC(CC(C4)C2)C3)c(OC)c1`, the survival was 67% (inactive).

With `CCCCNc1ccc(-c2nc(-c3ccco3)no2)cc1[N+](=O)[O-]`, the survival was 57% (inactive).

As to `COc1ccccc1NS(=O)(=O)c1cn(C)c(C)n1`, the survival is 37% (active).

As for `Cc1ccccc1NC(=O)/C(C#N)=C/c1ccc(Cl)cc1Cl`, the survival was 32% (active).

Consider `COc1ccc(-c2nsc(NC(=O)COc3ccc(C)c(C)c3)n2)cc1`, for which the survival is 65% (inactive).

For `COc1ccccc1NC(=O)C1CCN(S(=O)(=O)c2cn(C)cn2)CC1`, the survival was 69% (inactive).

`CC1CCN(S(=O)(=O)c2cc(C(=O)NCc3ccc(N(C)C)cc3)n(C)c2)CC1`: the survival is 93% (inactive).

Take `CCC(=O)N1CCc2cc(Br)cc(S(=O)(=O)NCCc3ccccc3)c21`: the survival is 43% (active).

Consider `Cc1ccccc1CSc1ncc(Cl)c(C(=O)Nc2nc3ccc(F)cc3s2)n1`, for which the survival was 100% (inactive).
